Pf growth 48h: P. falciparum growth inhibition at 48 hours (one generation). P. falciparum luciferase growth in erythrocytes, 48 h. Potency, µM (titrated, usually from 28.7 µM), for the others: at the top dose activity change, negative = inhibition, hits mostly inhibitors. 310,000 compounds, 5.9% hits; also: potency is read from the fitted curve at half-maximal effect; % is scaled to controls: 0 for no effect and ±100 for the full control effect
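A one-generation exposure of luciferase-tagged malaria parasites in RPMI 1640/Albumax erythrocyte culture, 37 C and 5% CO2. Inhibition is inferred from decreased luminescence after adding detection reagent.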
Cycloheximide cs: counter-screen for Shiga toxin inhibitors: cycloheximide protein synthesis inhibition; cell reporter, cycloheximide protein synthesis inhibition counterscreen; max response, %; 300,000 compounds, 12% hits; AID 2314; in the data active = max response mostly above about 13%, no sharp cut-off; inactive = mostly below about 14%; also: read at 38.3 µM for the half of the compounds with a filed dose; 0% is about no effect
Pf growth 96h: inhibits malaria parasite growth, 96 h; P. falciparum luciferase reporter growth, 96 h; Potency, µM (titrated, usually from 28.7 µM), for the others: at the highest dose activity change, negative = inhibition, usual class: inhibitors; 320,000 compounds, 6.9% hits; AID 504834; also: potency is read from the fitted curve at half-maximal effect; % is scaled to controls: 0 for no effect and ±100 for the full control effect
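P. falciparum expressing integrated firefly luciferase grown in erythrocytes (2% hematocrit, 0.05% parasitemia final) with compounds for 96 hours at 37 C, 5% CO2. Growth inhibition read as loss of luminescence after adding luciferase detection reagent.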
HCV inhibitor: blocks hepatitis C virus. Huh7.5.1 HCVcc-Cre infection, luciferase reporter, 44 h. Potency, µM (top dose mostly 41.8 µM), for the others: top-dose activity change, negative = inhibition, most hits filed as inhibitors. 340,000 compounds, 3.4% hits; also: potency is read from the fitted curve at half-maximal effect; % is scaled to controls: 0 for no effect and ±100 for the full control effect
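Infectious HCV cell culture screen: compound-treated cells (1,000/well, pre-plated 4 h) are infected with HCVcc-Cre at roughly 0.5 moi and grown 44 h. Infection is quantified by luciferase signal after 15 min substrate incubation at room temperature.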
Shiga toxin inh: inhibitors of Shiga toxin in Vero cells; 290,000 compounds, 9.2% hits; inhibition, % at 38.7 µM; AID 2315; Vero cells, Shiga toxin protein synthesis inhibition reporter; in the data active = inhibition mostly above about 28%, no sharp cut-off; inactive = mostly below about 43%; also: 0% is about no effect
HCMV inh: human cytomegalovirus inhibition. HFF cells, HCMV-luciferase reporter, 72 h; stronger effect = lower value. activity change, negative = inhibition, % at 57.5 µM. 410,000 compounds, 4.5% hits; in the data active = activity change below about -60%; inconclusive = no clear call, values can overlap the other calls; inactive = above about -39%; also: % is scaled to controls: 0 for no effect and ±100 for the full control effect
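Two-dose cell screen: HFF monolayers treated with compounds and infected with luciferase-expressing HCMV at 1 PFU/cell, 72 h at 37C, then lysed for luciferase measurement.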
Starred values were filed as active, the others as inactive; i = inactive; ? = inconclusive; nt = not tested or not shown; [ ] = remark or other dose. A selection: hits, their analogues and other compounds. The true share with any hit is near 21%. Unless noted, calls follow the shape of the dose curve; as a rule, active = well fitted inhibition curve with a large enough effect; inconclusive = small, poorly fitted or top-dose-only effect, or another doubt; inactive = no such curve, though single readings can be large or run the other way.

SMILES	Pf growth 48h	Cycloheximide cs	Pf growth 96h	HCV inhibitor	Shiga toxin inh	HCMV inh
CCOc1cc(C#N)c(NC(=O)Cn2nnc3ccccc32)cc1OCC	6%	-2	5.9µM*	-10%	-23	0
CC(O)C(=O)N/N=C/c1ccccc1C(=O)O (stereo unspecified)	100%	10	45%	3%	11	-32
O=C(Nc1ccc(NC(=O)c2ccccc2Br)cc1)c1ccccc1	41%	16	-2%	-25%	15	11
Cc1ccccc1/C=N/N=C1/NC(=O)CCS1	?	40*	34%	2%	92*	-26
CC(=O)c1ccc(N2CCN(c3ccccc3O)CC2)c([N+](=O)[O-])c1	0%	6.0*	16%	-23%	2	-6
COc1cccc(CNC(=O)C2CCN(S(=O)(=O)c3cn(C)cn3)CC2)c1	nt	nt	nt	nt	nt	-16
COc1ccc(-n2c(CCc3ccccc3)nnc2SCC(=O)NCc2ccccc2)cc1	nt	-4	10µM*	-1%	-17	-20
CCCCn1c(N)c(N(CC(C)C)C(=O)C2=COCCO2)c(=O)[nH]c1=O	-2%	nt	-5%	10%	nt	-9
C=CCS/C(N)=N\N=C\c1c(O)ccc2ccccc12	70%	44*	67%	22µM*	114*	53
CC(C)C(=O)Nc1nnc(SCC(=O)NC2CC2)s1	15%	-1	5.2µM*	11%	-3	24
CCN(CC)CCCNC(=O)c1sc2nc(-c3ccc(F)cc3)cn2c1C	nt	-2	13µM*	?	10	34
CN(Cc1cn(Cc2ccccc2)nc1-c1ccc2c(c1)OCO2)Cc1nccn1C	?	7	15µM*	-11%	-8	-6
CCOC(=O)c1nn(-c2ccc(Cl)cc2)c(C)cc1=O	3%	-1	-3%	10%	-5	-73*
N#CC(=C1C=C(Br)C(=NO)C=C1Cl)c1cccc2ccccc12	nt	nt	nt	nt	nt	-28
COc1ccccc1-n1cnc2c(c1=O)c1nc3ccccc3nc1n2-c1ccc(C)cc1	-4%	-2	?	?	-3	-87*
Cc1cc(C)c(C(=O)Cn2nc(C)c([N+](=O)[O-])c2C)cc1C	-10%	-2	-26%	?	-7	64
OCCNCc1cc(Br)ccc1OCc1ccccc1	-29%	-3	-9%	-16%	-7	-68*
CCOC(=O)c1cnc2ccc(C)cc2c1Nc1ccc(N2CCOCC2)cc1	?	6	10µM*	?	-7	-13
O=C(CC1SC(N2CCCC2)=NC1=O)Nc1ccc(C(=O)Nc2ncccc2O)cc1 (stereo unspecified)	2.6µM*	nt	?	8%	nt	-14
Cc1cccc(NNC(=O)C(=O)NNc2cccc(C)c2)c1	-17%	14	-24%	-1%	24	26
CC(C)c1ccc(Nc2nc(N3CCOCC3)nc(N3CCOCC3)n2)cc1	nt	nt	nt	nt	nt	2
O=C1CC[C@@]23CCCN2C(=O)CCCC3C1 (stereo partly specified)	nt	-4	nt	?	i	-1
COc1ccc(-c2nnc3n2N=C(c2ccc(OC)c(OC)c2)CS3)cc1	nt	3	nt	nt	-4	nt
CCOCCCNCc1cc(Br)ccc1OCc1ccccc1	10µM*	-4	?	?	6	-34
Cc1noc(C)c1CSCC(=O)Nc1nc(-c2ccc(F)c(F)c2)cs1	10µM*	nt	?	13µM*	nt	-39
SMILES	Pf growth 48h	Cycloheximide cs	Pf growth 96h	HCV inhibitor	Shiga toxin inh	HCMV inh
Cc1ccc2[nH]c(=O)c(CN(C(=O)c3cccc(Cl)c3)C(C)(C)C)cc2c1	nt	nt	nt	nt	nt	23
COCCOC(=O)c1c(NC(=O)CN2CCCc3ccccc32)sc(C(N)=O)c1C	?	1	10µM*	-26%	-5	102
CC1CCC(O)C/C1=C\C=C1/CCCC2(C)C1CCC2C(C)/C=C/C(C)C(C)C (stereo unspecified)	-6%	13	-25%	nt	4	nt
O=C(NCCc1c[nH]c2ccccc12)c1ccco1	28%	18*	51%	-21%	26	18
Cc1ccc(/C=N/NC(=O)CSc2nc3ccccc3n2C)s1	5%	13	0%	-3%	23	-5
O=C(Cn1cc(SCc2cccc(Cl)c2)c2ccccc21)N1CCCCCC1	nt	nt	nt	nt	nt	-26
Cc1cccc(N=C2NN=C(c3ccc4c(c3)OCCO4)CS2)c1	-83%	27*	-82%	-25%	93*	107
CC(C)c1cc(CNC(=O)C2CCC(=O)N(Cc3ccccc3F)C2)on1 (stereo unspecified)	15%	8	?	18%	-7	13
CCOc1cc(/C=N/NC(=O)c2cc(C3CC3)[nH]n2)ccc1O	0%	6	0%	-1%	24	30
CC(C)(C)S(=O)N1C[C@H]2CC(=O)C=C2[C@@H]1CCO (stereo partly specified)	nt	nt	nt	nt	nt	-6
Cc1ccccc1C(=O)N1CCc2c([nH]c3ccccc23)C1C(F)(F)F (stereo unspecified)	12µM*	-2	?	-17%	7	10
O=C(NCCNc1ccc(Cl)cc1[N+](=O)[O-])c1ccccc1F	10%	12*	?	-10%	19	-39
O=C(O)c1cccc2c1/C(=N/Nc1ccc([N+](=O)[O-])cc1[N+](=O)[O-])c1ccccc1-2	nt	-1	12%	11%	-5	nt
O=S(=O)(c1ccc(Cl)cc1)N1CCN(Cc2ccc(O)c3ncccc23)CC1	1.9µM*	16	?	?	10	-98*
Cc1ccc(C2(c3noc(CN(C)CCCN4CCOCC4)n3)CCCC2)cc1	-9%	2	8.3µM*	nt	-6	?
CN1CC(=O)N2[C@H]3c4ccccc4OC[C@@H]3[C@H](c3ccccc3)[C@]2(C)C1=O	nt	nt	nt	-6%	nt	-25
CCOC(=O)/C(=N\Nc1ccccc1Cl)N1CCN(C)CC1	26%	-3	22%	-7%	-2	-32
Cc1cc(C)c2nc(C)cc(Nc3ccc(C(=O)N4CCOCC4)cc3)c2c1	?	1	?	14%	-12	5
COc1ccc(/C=N/N=C2/NC(=O)CC(C(=O)O)S2)cc1 (stereo unspecified)	2%	1	44%	4%	-4	-5
Cc1nn(-c2ccc(N3CCOCC3)nn2)c(C)c1CCC(=O)Nc1ccc(F)cc1	-5%	21*	?	?	10	-20
CC(C)c1ccc(NC(=O)c2ccc(Br)o2)cc1	112%	40*	-8%	2%	50*	110

Screening results (PubChem)
